Assays:
Details in all cases: concentration: 1 μM, replicates: in singlicate; n = 1
CTK = test system: T1, CTK
T1 construct: gene MATK

DAPK1 = test system: DAPK1
DAPK2 = test system: DAPK2
DAPK3 = test system: DAPK3
DCAMKL1 = test system: T2, DCAMKL1
T2 construct: gene DCLK1

DCAMKL2 = test system: T3, DCAMKL2
T3 construct: gene DCLK2

DCAMKL3 = test system: T4, DCAMKL3
T4 construct: gene DCLK3

DDR1 = test system: DDR1
DDR2 = test system: DDR2
DLK = test system: T5, DLK
T5 construct: gene MAP3K12

DMPK2 = test system: T6, DMPK2
T6 construct: gene CDC42BPG

DMPK = test system: DMPK
DRAK1 = test system: T7, DRAK1
T7 construct: gene STK17A

DRAK2 = test system: T8, DRAK2
T8 construct: gene STK17B

DYRK1A = test system: DYRK1A
DYRK1B = test system: DYRK1B
DYRK2 = test system: DYRK2
EGFR = test system: EGFR
EIF2AK1 = test system: EIF2AK1
EPHA1 = test system: EPHA1
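Note: KINOMEscan kinase panel screen.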

Structure (SMILES)	%Inh (CTK)	%Inh (DAPK1)	%Inh (DAPK2)	%Inh (DAPK3)	%Inh (DCAMKL1)	%Inh (DCAMKL2)	%Inh (DCAMKL3)	%Inh (DDR1)	%Inh (DDR2)	%Inh (DLK)	%Inh (DMPK2)	%Inh (DMPK)	%Inh (DRAK1)	%Inh (DRAK2)	%Inh (DYRK1A)	%Inh (DYRK1B)	%Inh (DYRK2)	%Inh (EGFR)	%Inh (EIF2AK1)	%Inh (EPHA1)
O=C1NC(=O)C(c2ccc(Cl)cc2)=C1Nc1ccc(O)cc1 [SB-340867]	0%	0%	0%	0%	0%	0%	0%	0%	0%	0%	0%	0%	0%	0%	1%	0%	0%	5%	0%	16%
CC(=O)c1c(C)c2cnc(Nc3ccc(N4CCNCC4)cn3)nc2n(C2CCCC2)c1=O	0%	0%	13%	6%	0%	0%	0%	0%	0%	0%	96%	15%	8%	5%	0%	0%	0%	4%	0%	24%
Cn1cncc1C(=O)NC1CCN(c2ccnc(Nc3ccc(F)cc3)n2)C1 (stereo not shown) [GSK1379717]	0%	13%	0%	5%	0%	0%	0%	7%	0%	0%	0%	0%	0%	0%	0%	21%	0%	15%	3%	2%
CC[C@@H]1CO[C@H](C(=O)Nc2ccccc2)CN1c1cc(-c2ccc3c(N)n[nH]c3c2)nc(NC)n1 [GSK2376236]	0%	17%	37%	47%	2%	0%	90%	0%	11%	0%	5%	0%	95.3%	68%	1%	0%	12%	71%	0%	3%
FC(F)(F)c1ccccc1-c1cc(-c2c[nH]nc2-c2ccccn2)ccn1 [GW679396]	0%	0%	9%	23%	6%	0%	2%	68%	2%	32%	7%	16%	14%	2%	0%	13%	12%	0%	0%	0%
CSc1ccc(-c2nc3n(c2-c2ccncc2)CCC3)cc1 [SKF-105561]	21%	29%	0%	0%	3%	0%	21%	75%	60%	0%	0%	0%	1%	0%	3%	0%	0%	7%	0%	12%
COc1cccc(C2=C(Nc3cc(Cl)c(O)c(Cl)c3)C(=O)NC2=O)c1 [SB-390767]	10%	0%	0%	17%	11%	0%	26%	96.1%	18%	0%	0%	0%	2%	0%	38%	0%	2%	0%	0%	8%
COc1ccc(CSc2nnc(-c3ccc4c(c3)CCO4)o2)cc1	0%	0%	18%	0%	0%	0%	0%	0%	15%	0%	0%	0%	0%	3%	0%	35%	0%	0%	0%	0%
COc1ccc(Nc2nccc(NCCNC(=O)Nc3cc(C)ccc3C)n2)cc1 [GSK1379899]	4%	0%	0%	0%	0%	0%	0%	9%	0%	10%	0%	0%	0%	0%	18%	7%	2%	27%	0%	5%
Nc1ncnc2occ(-c3ccc4c(c3)CCN4C(=O)Cc3cc(F)ccc3F)c12 [GSK2645446]	0%	0%	0%	0%	10%	0%	0%	0%	25%	8%	51%	7%	0%	0%	6%	0%	0%	18%	0%	11%
CNCc1ccc2nc(NC(=O)c3ccc(C(C)(C)C)cc3)cn2c1	45%	0%	0%	1%	15%	4%	24%	9%	24%	27%	0%	7%	11%	24%	35%	0%	6%	0%	4%	4%

— paper PMC5540273 (PLoS ONE, 2017)
